# Data: PubChem BioAssay (Tox21)
# Where “and” joins values, the source holds several entries; their conditions need not be identical. Identical values can stand only once. Values without a mark were called inactive. Calls of active or inactive are those of the source. Calls come from the whole dose curve.
# Test: qHTS assay to identify small molecule agonists of the estrogen related receptor (ERR) signaling pathway from Tox21 library (AID 1224849); note: nearly all actives have a fitted effect of over 15% in size
# Conditions: ERR reporter cell line, ONE-Glo luciferase, 18 h; at 42.5 µM (top of the series)
# Source text: National Center for Advancing Translational Sciences [NCATS]
# NIH Chemical Genomics Center [NCGC]
# U.S. Environmental Protection Agency [EPA]
# National Institutes of Environmental Health Sciences [NIEHS]
# National Toxicology Program [NTP]
# Estrogen related receptors (ERRs), the first orphan nuclear receptors discovered, play an important role in the control of cellular energy metabolism. ERRs are required for high-energy production in response to the environmental challenges. ERR-alpha was also identified as an adverse marker for breast cancer progression; ERR-alpha-positive tumors have a poor prognosis. To screen and to identify environmental compounds that perturb the ERR signaling pathways could provide valuable information for potential therapeutic or preventive measures in the treatment of metabolic disease. For identifying ERR agonists, ERR cell line (provided by NTP) has been used to screen Tox21 10K library.
# The ERR cells were dispensed at 2,000 cells/5 ul/well in 1536-well white plates using a Multidrop dispenser. After the assay plates were incubated at a 37 C/5% CO2 incubator for 6 hours, 23 nL of compounds dissolved in DMSO, positive and negative controls or DMSO only was transferred to the assay plate by a pin tool. The plates were incubated at 37 C for 18 hours. 4 ul/well of One-Glo reagent was added into the assay plates using a Flying Reagent Dispenser. After 30-minute incubation at room temperature, the luminescence intensity in the plates was measured using a ViewLux plate reader.
# % is set by controls: 0 for no effect and ±100 for the full control effect.
row,SMILES,"activity change, positive = activation"
1,CCOC(=O)C(C)(C)Oc1ccc(Cl)cc1,1.46%
2,C[C@]12CC[C@@H]3c4ccc(O)cc4C[C@@H](CCCCCCCCCS(=O)CCCC(F)(F)C(F)(F)F)[C@H]3[C@@H]1CC[C@@H]2O (stereo not given in full),-35% and -33.1%
3,CC(C)Cc1ccc(C(C)C(=O)O)cc1 (stereo not given),3.45%
4,Oc1cccc(O)c1,6.02%
5,CCCCCCCCOc1ccc(C(=O)c2ccccc2)c(O)c1,-7.25%
6,COC1=CC(=O)C[C@@H](C)[C@]12Oc1c(Cl)c(OC)cc(OC)c1C2=O,-32%
7,CO[C@H]1C=CO[C@@]2(C)Oc3c(C)c(O)c4c(O)c(c(/C=N/N5CCN(C)CC5)c(O)c4c3C2=O)NC(=O)/C(C)=C\C=C[C@H](C)[C@H](O)[C@@H](C)[C@@H](O)[C@@H](C)[C@H](OC(C)=O)[C@@H]1C,-25.2% and -32.7%
8,Cc1ccc(O)c(-n2nc3ccccc3n2)c1,147% (active)
9,OCCCc1ccccc1,-1.08%
10,CC1(C)O[C@@H]2[C@@H](CO[C@@]3(COS(N)(=O)=O)OC(C)(C)O[C@@H]23)O1,1.2%
11,O=C(O)CCCCC1CCSS1 (stereo not given),4.75%
12,O=c1cc[nH]c(=O)[nH]1,5.28%
13,OC[C@@H](O)[C@@H](O)[C@H](O)[C@H](O)CO,2.34%
14,CCCCNC(=O)NS(=O)(=O)c1ccc(N)cc1,-4%
15,CCN(CC)CCOC(=O)c1ccc(N)cc1,3.59%

# Same assay, conditions: ERR reporter cell line, ONE-Glo luciferase, 18 h; at 92.4 µM (top of the series)
row,SMILES,"activity change, positive = activation"
1,CCOC(=O)C(C)(C)Oc1ccc(Cl)cc1,1.63% and -0.349%
2,COC(=O)c1ccc(C=O)cc1,-0.881%
3,C[C@]12CC[C@@H]3c4ccc(O)cc4C[C@@H](CCCCCCCCCS(=O)CCCC(F)(F)C(F)(F)F)[C@H]3[C@@H]1CC[C@@H]2O (stereo not given in full),-37.7%
4,CC(C)Cc1ccc(C(C)C(=O)O)cc1 (stereo not given),-6.89% and 1.38%
5,Oc1cccc(O)c1,-15.4% and -1.21%
6,CCCCCCCCOc1ccc(C(=O)c2ccccc2)c(O)c1,6.94% and -4.94%
7,COC1=CC(=O)C[C@@H](C)[C@]12Oc1c(Cl)c(OC)cc(OC)c1C2=O,-36.3% and -39.4%
8,COC(=O)C1CCC(C(=O)OC)CC1 (stereo not given),0.483% and 7.26% and 4.66%
9,CO[C@H]1C=CO[C@@]2(C)Oc3c(C)c(O)c4c(O)c(c(/C=N/N5CCN(C)CC5)c(O)c4c3C2=O)NC(=O)/C(C)=C\C=C[C@H](C)[C@H](O)[C@@H](C)[C@@H](O)[C@@H](C)[C@H](OC(C)=O)[C@@H]1C,-53.6%
10,Cc1ccc(O)c(-n2nc3ccccc3n2)c1,109% (active) and 139% (active)
11,OCCCc1ccccc1,4.65%
12,C=C(C)C(N)=O,10.9% and 3.35%
13,O=C(OCc1ccccc1)c1ccccc1,13.6%
14,Cc1cccc(C)c1O,7.32% and 4.77%
15,CC1(C)O[C@@H]2[C@@H](CO[C@@]3(COS(N)(=O)=O)OC(C)(C)O[C@@H]23)O1,-14.9%
16,CN(C)C=O,7.34% and 6.88%
17,O=C(O)CCCCC1CCSS1 (stereo not given),-0.498% and 6.05%
18,O=C1CCCCCN1,0.0496% and -0.16%
19,Cc1cccc2ccccc12,-5.59% and 0.133%
20,O=c1cc[nH]c(=O)[nH]1,0.687%
21,OC[C@@H](O)[C@@H](O)[C@H](O)[C@H](O)CO,1.3% and 3.91%
22,CCCCNC(=O)NS(=O)(=O)c1ccc(N)cc1,2.9%
23,CCN(CC)CCOC(=O)c1ccc(N)cc1,2.93%
24,CCCCCCCC(=O)OCC(O)CO (stereo not given),1.37%
25,C=C(C)OC(C)=O,4.28% and 3.36%
